High-throughput results: PubChem BioAssay, National Center for Advancing Translational Sciences (NCATS)
The list is not random: actives were taken first. Their share in the collection is about 9.2%.
SMN2 splice up: qHTS Assay for Enhancers of SMN2 Splice Variant Expression; HEK293 SMN2-luciferase splicing reporter, luminescence, 30-36 h; Potency, µM (series often up to 46.1 µM), usual class: activators; 210,000 tested, 2.8% active; also: nearly all actives have a fitted effect of over 55% in size
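HEK293 cells carry an SMN2 minigene-luciferase reporter in which exon 7 inclusion puts luciferase in frame. Cells were seeded at 2000 cells/well, attached for 10-12 hours, then exposed to compounds for 30-36 hours at 37C before ONE-Glo luminescence.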
ELG1 genotoxic: qHTS screen for small molecules that induce genotoxicity in human embryonic kidney (HEK293T) cells expressing luciferase-tagged ELG1. HEK293T ELG1-luciferase reporter, luminescence, 16 h. Potency, µM (top dose mostly 46 µM), actives largely listed as activators. 330,000 tested, 1.3% active. AID 504466, 2011; also: nearly all actives have a fitted effect of over 60% in size
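DMSO vehicle served as control against compound-treated ELG1-luciferase HEK293T cells; exposure lasted 16 hr at 37 °C and 5% CO2, followed by ONE-Glo luminescence detection after 30 min.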
FLuc counter: qHTS profiling assay for firefly luciferase inhibitor/activator using purifed enzyme and Km concentrations of substrates (counterscreen for miR-21 project); Luciferin 4-monooxygenase (Photinus pyralis), P08659; purified FLuc, Km substrates, luminescence inhibition; Potency, µM (highest dose often 57.5 µM), most hits filed as inhibitors; 360,000 tested, 6.9% active; also: nearly all actives have a fitted effect of over 55% in size
Target sequence (P08659 whole entry, looked up): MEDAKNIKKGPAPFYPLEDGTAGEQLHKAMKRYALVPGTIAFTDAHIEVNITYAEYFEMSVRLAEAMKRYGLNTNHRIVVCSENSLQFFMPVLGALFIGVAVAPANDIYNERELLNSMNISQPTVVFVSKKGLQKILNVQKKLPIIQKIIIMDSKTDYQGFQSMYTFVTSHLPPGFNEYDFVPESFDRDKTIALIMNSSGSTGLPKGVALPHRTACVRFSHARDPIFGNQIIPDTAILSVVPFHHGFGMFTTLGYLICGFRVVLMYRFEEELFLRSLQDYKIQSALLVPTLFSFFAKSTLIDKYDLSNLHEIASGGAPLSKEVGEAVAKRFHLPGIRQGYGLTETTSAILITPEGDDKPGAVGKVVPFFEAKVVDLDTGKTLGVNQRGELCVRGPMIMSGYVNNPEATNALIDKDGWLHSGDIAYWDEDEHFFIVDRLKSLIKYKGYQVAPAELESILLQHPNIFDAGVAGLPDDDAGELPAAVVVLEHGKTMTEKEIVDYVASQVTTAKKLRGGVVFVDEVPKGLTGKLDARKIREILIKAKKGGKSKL
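Purified P. pyralis luciferase (10nM final) with 10uM D-luciferin and 10uM ATP (Km levels) in 50mM Tris acetate pH 7.5, 10mM Mg acetate, 0.01% Tween-20, 0.05% BSA; qHTS 6-point titration, ~60 µM downward; luminescence read.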
Rab9 promoter act: qHTS Assay for Rab9 Promoter Activators. 320,000 tested, 2.8% active. Huh7 Rab9 promoter-luciferase reporter, luminescence, 24 h. Potency, µM (series often up to 9.22 µM), actives largely listed as activators. AID 485297, 2010; also: nearly all actives have a fitted effect of over 60% in size
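Luminescence read-out: Huh7 cells stably expressing Rab9-luciferase, treated 24 h with compound at 37 °C, then lysed with luciferase reagent for 10 min at ambient before reading.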
NPC1 prom act: qHTS Assay for NPC1 Promoter Activators. Huh7 NPC1 promoter luciferase reporter, 24 h. Potency, µM (series often up to 9.22 µM), usual class: activators. 320,000 tested, 2.4% active; also: nearly all actives have a fitted effect of over 60% in size
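Luminescence read-out of NPC1 promoter-driven luciferase in stably transfected Huh7 cells; compounds delivered in DMSO and left 24 h at 37C, 5% CO2, qHTS titration format.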
ELG1 repair inh: qHTS screen for small molecules that inhibit ELG1-dependent DNA repair in human embryonic kidney (HEK293T) cells expressing luciferase-tagged ELG1 | 330,000 tested, 2.3% active | HEK293T ELG1-luciferase reporter, luminescence, 16 h; DNA damage induced by 5-fluorouridine | Potency, µM (top dose mostly 46.1 µM), hits mostly inhibitors; also: nearly all actives have a fitted effect of over 55% in size
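HEK293T cells expressing luciferase-tagged ELG1 (2,000/well) received 5-Fluorouridine plus compound or DMSO for 16 hr at 37 °C. Luciferase was read by ONE-Glo luminescence after 30 min at room temperature.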
Hits are given with their value; [ ] = remark or other dose. Calls follow the shape of the dose curve; as a rule, active = well fitted curve in the direction sought with a large enough effect; inconclusive = small, poorly fitted or top-dose-only effect, or another doubt; inactive = no such curve, though single readings can be large; an effect the other way counts as inactive or inconclusive.

`NC(=O)c1ccccc1-c1nc(-c2ccccc2)no1` gave SMN2 splice up inactive, ELG1 genotoxic inconclusive, FLuc counter 23.9µM, Rab9 promoter act inconclusive, NPC1 prom act inconclusive and ELG1 repair inh inconclusive.
For O=C(Nc1ccc([N+](=O)[O-])cc1)Nc1ccon1 the results were ELG1 genotoxic inactive, FLuc counter inactive, Rab9 promoter act inactive, NPC1 prom act inactive and ELG1 repair inh inactive.
For Cc1ccc(-c2nc(SCC(=O)NCc3ccco3)c3c(=O)n(C)c(=O)n(C)c3n2)cc1 the results were FLuc counter inactive.
Screening COc1ccc(CN2C(=O)c3cccnc3C2=O)cc1S(=O)(=O)N(C)c1cccc(C)c1 returned ELG1 genotoxic inactive, FLuc counter inactive, Rab9 promoter act inactive, NPC1 prom act inactive and ELG1 repair inh inactive.
Screening CN(C(=O)COC(=O)Cc1ccc(Cl)cc1)C1CCCCC1 returned ELG1 genotoxic inactive and ELG1 repair inh inactive.
Cc1ccc(NC(=O)/C=C2\NC(=O)CS2)cc1 was read as ELG1 genotoxic 23.1µM, FLuc counter 7.57µM, Rab9 promoter act 3.16µM, NPC1 prom act 3.55µM and ELG1 repair inh inconclusive.
`O=C(N/N=C/c1cccnc1)c1ccccc1OCc1cccc(Br)c1` gave SMN2 splice up inactive, ELG1 genotoxic inactive, FLuc counter inactive, Rab9 promoter act inactive, NPC1 prom act inactive and ELG1 repair inh 20.6µM.
Screening Nc1cc(N)nc(SCc2ccccc2)n1 returned SMN2 splice up 11.2µM, ELG1 genotoxic inconclusive, FLuc counter 19µM, Rab9 promoter act 2.82µM, NPC1 prom act inconclusive and ELG1 repair inh inconclusive.
For Cc1cc(C(=O)COC(=O)C2=NNC(=O)CC2)c(C)n1-c1ccccc1 the results were SMN2 splice up inactive, ELG1 genotoxic inactive, FLuc counter 1.9µM, Rab9 promoter act inactive, NPC1 prom act inactive and ELG1 repair inh inconclusive.
`CN(CC(=O)Nc1cccc(F)c1)C(=O)c1ccc(OCc2cn3ccccc3n2)cc1` gave ELG1 genotoxic inactive and ELG1 repair inh inconclusive.
CCOC(=O)c1nnn(-c2nonc2N)c1CSc1nnc(N)s1 was read as SMN2 splice up inactive, ELG1 genotoxic inactive, FLuc counter inactive, Rab9 promoter act inactive, NPC1 prom act inactive and ELG1 repair inh inconclusive.
Cc1cc(-c2ccc(Cl)cc2)n2nc(N)nc2n1 was read as ELG1 genotoxic inconclusive, FLuc counter inactive[2.3 µM], Rab9 promoter act inactive, NPC1 prom act inactive and ELG1 repair inh inconclusive.
Screening CC(/C=C1\SC(=S)N(CCCC(=O)Nc2ccc(C(=O)O)cc2)C1=O)=C\c1ccccc1 returned SMN2 splice up inactive, ELG1 genotoxic inactive, FLuc counter 13.5µM, Rab9 promoter act inactive, NPC1 prom act inactive and ELG1 repair inh inconclusive.
O=C(COc1ccc2ccccc2c1)NC1CC1 was read as SMN2 splice up inactive, ELG1 genotoxic inactive, FLuc counter 17µM, Rab9 promoter act inconclusive, NPC1 prom act inactive and ELG1 repair inh inconclusive.
COc1cc(NC(=O)c2nc3cc(C)c(C)cc3n(C)c2=O)cc(OC)c1OC was read as SMN2 splice up inactive and FLuc counter inactive.
Screening CCOc1ccc(-c2csc(-c3nc(-c4ccc(Br)s4)cs3)n2)cc1 returned SMN2 splice up inactive and FLuc counter inactive.
COc1ccccc1C(=O)Nc1ccccn1 was read as SMN2 splice up 22.4µM, ELG1 genotoxic 12.6µM, FLuc counter 7.57µM, Rab9 promoter act inconclusive, NPC1 prom act 2.51µM and ELG1 repair inh inconclusive.
For O=C(NCc1cccnc1)c1ccc(CS(=O)(=O)c2ccc(Cl)cc2)o1 the results were SMN2 splice up inactive, ELG1 genotoxic inactive, FLuc counter inactive, Rab9 promoter act inactive, NPC1 prom act inactive and ELG1 repair inh inconclusive.
`COc1ccc(-c2cc(C(=O)NCC3CCCO3)c3cc(C)ccc3n2)cc1` (stereo unspecified) gave SMN2 splice up inconclusive, ELG1 genotoxic inactive, FLuc counter 2.1µM, Rab9 promoter act inactive, NPC1 prom act inactive and ELG1 repair inh inactive.
Screening COc1cccc(C2CC(=O)Nc3cc4c(cc32)OCCO4)c1OC(C)C (stereo unspecified) returned SMN2 splice up inactive, ELG1 genotoxic inactive, FLuc counter inactive, Rab9 promoter act inactive, NPC1 prom act inactive and ELG1 repair inh inconclusive.
Screening COC(=O)c1ccc(-c2ccc(/C=N/NC(=O)Cc3nnc(N)s3)o2)cc1 returned ELG1 genotoxic inactive, FLuc counter inconclusive, Rab9 promoter act inconclusive, NPC1 prom act 4.5µM and ELG1 repair inh inactive.
Screening Cc1cc(C(=O)COC(=O)c2ccc([N+](=O)[O-])o2)c(C)n1CC1CCCO1 (stereo unspecified) returned SMN2 splice up inactive, ELG1 genotoxic inactive, FLuc counter 10.7µM, Rab9 promoter act inactive, NPC1 prom act inactive and ELG1 repair inh inactive.
For CC1c2cc3c(cc2CCN1C(=O)c1cccc(Cl)c1)OCCCO3 (stereo unspecified) the results were ELG1 genotoxic inactive, FLuc counter inactive, Rab9 promoter act inactive, NPC1 prom act inactive and ELG1 repair inh inconclusive.
`Fc1cccc(/C=N/Nc2nccnc2Cl)c1` gave ELG1 genotoxic inconclusive, FLuc counter 21µM, Rab9 promoter act inconclusive, NPC1 prom act inconclusive and ELG1 repair inh inconclusive.
`COc1cc(C)ccc1OCc1cc(C(=O)NC(C)Cn2cncn2)no1` (stereo unspecified) gave ELG1 genotoxic inconclusive, FLuc counter inconclusive, Rab9 promoter act 1.58µM, NPC1 prom act 2.24µM and ELG1 repair inh inconclusive.
Screening COc1ccccc1C(=O)Nc1cc2ccccc2oc1=O returned SMN2 splice up inconclusive, ELG1 genotoxic 2.82µM, FLuc counter inconclusive, Rab9 promoter act 3.98µM, NPC1 prom act 5.62µM and ELG1 repair inh inconclusive.
For CCOC(=O)C1=C(C)NC(=S)NC1c1ccc(-c2ccc(Cl)cc2)o1 (stereo unspecified) the results were SMN2 splice up inactive, ELG1 genotoxic inactive, FLuc counter inactive, Rab9 promoter act inactive, NPC1 prom act inactive and ELG1 repair inh inconclusive.
For COc1ccc2c(C=O)cn(C)c2c1 the results were ELG1 genotoxic inactive, FLuc counter inactive, Rab9 promoter act inactive, NPC1 prom act inactive and ELG1 repair inh inactive.
